# Assay results from the supplement of paper PMC8728848.
# The full list was thinned out, with the strongest signals kept by preference.
# How the values were obtained:
# Experiment in all cases: glycan array binding signal (z-score within array); higher = stronger binding
# Conditions in all cases: glycan notation: IUPAC condensed, linker removed
# [1] = target: Fuc(a1-2)Gal
# Outline: (§1)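 The binding signal is a Z-score computed within each array and averaged over linkers. Arrays of the same protein sequence at different concentrations or buffers were also averaged together. Data originate from 3228 arrays in the Consortium for Functional Glycomics database, kept only where the protein sequence was available.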
# [2] = target: Fuc(a1-2)Gal(b1-3)GlcNAc(b1-2)Man(a1-3)[Fuc(a1-2)Gal(b1-3)GlcNAc(b1-2)Man(a1-6)]Man(b1-4)GlcNAc(b1-4)GlcNAc
# Outline: as §1
# [3] = target: Fuc(a1-2)Gal(b1-3)GlcNAc(b1-3)[Neu5Ac(a2-6)Gal(b1-4)GlcNAc(b1-6)]Gal(b1-4)Glc
# Outline: as §1
# [4] = target: Fuc(a1-2)Gal(b1-4)Glc6S
# Outline: as §1
# [5] = target: Fuc(a1-2)Gal(b1-4)GlcNAc
# Outline: as §1
# [6] = target: Fuc(a1-2)[Gal(a1-3)]Gal
# Outline: as §1
# [7] = target: Fuc(a1-2)[Gal(a1-3)]Gal(b1-3)GlcNAc(b1-2)Man(a1-3)[Fuc(a1-2)[Gal(a1-3)]Gal(b1-3)GlcNAc(b1-2)Man(a1-6)]Man(b1-4)GlcNAc(b1-4)[Fuc(a1-6)]GlcNAc
# Outline: as §1
# [8] = target: Fuc(a1-2)[Gal(a1-3)]Gal(b1-4)GlcNAc
# Outline: as §1
# [9] = target: Fuc(a1-2)[GalNAc(a1-3)]Gal(b1-4)GlcNAc(b1-2)Man(a1-3)[Fuc(a1-2)[GalNAc(a1-3)]Gal(b1-4)GlcNAc(b1-2)Man(a1-6)]Man(b1-4)GlcNAc(b1-4)GlcNAc
# Outline: as §1
# [10] = target: Fuc(a1-2)[GalNAc(b1-3)]Gal
# Outline: as §1
# [11] = target: Fuc(a1-3)[Gal(b1-4)]Glc6S
# Outline: as §1
# [12] = target: Fuc(a1-3)[Gal(b1-4)]GlcNAc(b1-3)Gal(b1-3)[Fuc(a1-4)]GlcNAc
# Outline: as §1
# [13] = target: Fuc(a1-4)GlcNAc
# Outline: as §1
# [14] = target: Gal(a1-3)Gal(b1-4)GlcNAc(b1-2)Man(a1-3)[Gal(a1-3)Gal(b1-4)GlcNAc(b1-2)Man(a1-6)]Man(b1-4)GlcNAc(b1-4)GlcNAc
# Outline: as §1
# [15] = target: Gal(a1-3)GalNAc
# Outline: as §1
# [16] = target: Gal(a1-4)Gal(b1-3)GlcNAc(b1-2)Man(a1-3)[Gal(a1-4)Gal(b1-3)GlcNAc(b1-2)Man(a1-6)]Man(b1-4)GlcNAc(b1-4)GlcNAc
# Outline: as §1
# [17] = target: Gal(a1-4)Gal(b1-4)GlcNAc
# Outline: as §1
# [18] = target: Gal(a1-4)Gal(b1-4)GlcNAc(b1-2)Man(a1-3)[Gal(a1-4)Gal(b1-4)GlcNAc(b1-2)Man(a1-6)]Man(b1-4)GlcNAc(b1-4)GlcNAc
# Outline: as §1
# [19] = target: Gal(a1-4)GlcNAc
# Outline: as §1
# [20] = target: Gal(b1-3)GlcNAc(b1-2)Man(a1-3)[Gal(b1-3)GlcNAc(b1-2)Man(a1-6)]Man(b1-4)GlcNAc(b1-4)GlcNAc
# Outline: as §1
# [21] = target: Gal(b1-3)GlcNAc(b1-2)Man(a1-3)[Gal(b1-3)GlcNAc(b1-2)Man(a1-6)]Man(b1-4)GlcNAc(b1-4)[Fuc(a1-6)]GlcNAc
# Outline: as §1
# [22] = target: Gal(b1-3)GlcNAc(b1-2)Man(a1-3)[GlcNAc(b1-4)][Gal(b1-3)GlcNAc(b1-2)Man(a1-6)]Man(b1-4)GlcNAc(b1-4)GlcNAc
# Outline: as §1
# [23] = target: Gal(b1-3)GlcNAc(b1-2)[Gal(b1-3)GlcNAc(b1-6)]Man(a1-6)[Gal(b1-3)GlcNAc(b1-2)Man(a1-3)]Man(b1-4)GlcNAc(b1-4)GlcNAc
# Outline: as §1
# [24] = target: Gal(b1-3)GlcNAc(b1-3)Gal(b1-3)GlcNAc
# Outline: as §1
# [25] = target: Gal(b1-3)[Fuc(a1-4)]GlcNAc(b1-3)Gal(b1-4)[Fuc(a1-3)]GlcNAc
# Outline: as §1
# [26] = target: Gal(b1-4)GlcNAc(a1-6)Gal(b1-4)GlcNAc
# Outline: as §1
# [27] = target: Gal(b1-4)GlcNAc(b1-2)Man(a1-3)Man(b1-4)GlcNAc(b1-4)GlcNAc
# Outline: as §1
# [28] = target: Gal(b1-4)GlcNAc(b1-2)Man(a1-3)[GlcNAc(b1-2)Man(a1-6)]Man(b1-4)GlcNAc(b1-4)GlcNAc
# Outline: as §1
# [29] = target: Gal(b1-4)GlcNAc(b1-3)Gal(b1-4)GlcNAc(b1-2)Man(a1-3)[Gal(b1-4)GlcNAc(b1-3)Gal(b1-4)GlcNAc(b1-2)Man(a1-6)]Man(b1-4)GlcNAc(b1-4)[Fuc(a1-6)]GlcNAc
# Outline: as §1
# [30] = target: Gal(b1-4)GlcNAc(b1-3)Gal(b1-4)GlcNAc(b1-3)Gal(b1-4)GlcNAc(b1-3)Gal(b1-4)GlcNAc(b1-2)[Gal(b1-4)GlcNAc(b1-3)Gal(b1-4)GlcNAc(b1-3)Gal(b1-4)GlcNAc(b1-3)Gal(b1-4)GlcNAc(b1-6)]Man(a1-6)[Gal(b1-4)GlcNAc(b1-3)Gal(b1-4)GlcNAc(b1-3)Gal(b1-4)GlcNAc(b1-3)Gal(b1-4)GlcNAc(b1-2)Man(a1-3)]Man(b1-4)GlcNAc(b1-4)[Fuc(a1-6)]GlcNAc
# Outline: as §1
# [31] = target: Gal(b1-4)GlcNAc(b1-3)Gal(b1-4)GlcNAc(b1-3)Gal(b1-4)GlcNAc(b1-3)Gal(b1-4)GlcNAc(b1-3)Gal(b1-4)GlcNAc(b1-3)Gal(b1-4)GlcNAc(b1-2)Man(a1-3)[Gal(b1-4)GlcNAc(b1-3)Gal(b1-4)GlcNAc(b1-3)Gal(b1-4)GlcNAc(b1-3)Gal(b1-4)GlcNAc(b1-3)Gal(b1-4)GlcNAc(b1-3)Gal(b1-4)GlcNAc(b1-2)Man(a1-6)]Man(b1-4)GlcNAc(b1-4)GlcNAc
# Outline: as §1
# [32] = target: Gal(b1-4)GlcNAc(b1-6)GalNAc
# Outline: as §1
# [33] = target: Gal(b1-4)GlcNAc(b1-6)[Gal(b1-3)]GalNAc
# Outline: as §1
binder,measurement,setting,value
RBMC1 (Vibrio cholerae) (protein) QQSQRVVTADNLMYLRSGFAIDAIGTTVNNLVGGPVQGTNGGVLRAPIALDQLQSVEVTSGLYNWGGYHIVAIKFTMKDGSSVLLGSTHYASNKKVETYTVPQGKRIKQINVWTGGWLVEGFQFVY,glycan array binding signal (z-score),[1],-0.366
same,glycan array binding signal (z-score),[2],1.37
same,glycan array binding signal (z-score),[3],-0.436
same,glycan array binding signal (z-score),[4],-0.119
same,glycan array binding signal (z-score),[5],-0.362
same,glycan array binding signal (z-score),[6],-0.15
same,glycan array binding signal (z-score),[7],-0.324
same,glycan array binding signal (z-score),[8],-0.311
same,glycan array binding signal (z-score),[9],0.123
same,glycan array binding signal (z-score),[10],-0.299
same,glycan array binding signal (z-score),[11],-0.164
same,glycan array binding signal (z-score),[12],-0.378
same,glycan array binding signal (z-score),[13],-0.041
same,glycan array binding signal (z-score),[14],2.77
same,glycan array binding signal (z-score),[15],-0.237
same,glycan array binding signal (z-score),[16],1.41
same,glycan array binding signal (z-score),[17],-0.178
same,glycan array binding signal (z-score),[18],3.8
same,glycan array binding signal (z-score),[19],-0.353
same,glycan array binding signal (z-score),[20],2.48
same,glycan array binding signal (z-score),[21],0.912
same,glycan array binding signal (z-score),[22],-0.049
same,glycan array binding signal (z-score),[23],-0.266
same,glycan array binding signal (z-score),[24],-0.311
same,glycan array binding signal (z-score),[25],-0.3
same,glycan array binding signal (z-score),[26],-0.36
same,glycan array binding signal (z-score),[27],-0.354
same,glycan array binding signal (z-score),[28],1.72
same,glycan array binding signal (z-score),[29],2.64
same,glycan array binding signal (z-score),[30],-0.194
same,glycan array binding signal (z-score),[31],0.712
same,glycan array binding signal (z-score),[32],-0.186
same,glycan array binding signal (z-score),[33],0.163
